Sampled rows, rich in hits. Any-hit rate of the full collection: about 9.2%.
ELG1 genotoxic – inducers of genotoxicity in HEK293T ELG1-luciferase cells. HEK293T ELG1-luciferase reporter, luminescence, 16 h. Potency, µM (top dose mostly 46 µM), without a hit: at the top dose activity change, positive = activation, hits mostly activators. 1.3% of 330,000 active; also: % of control where 0% means no effect; nearly all actives have a fitted effect of over 60% in size
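Screening used a luciferase reporter fused to human ELG1 in HEK293T cells. Luminescence was read on a CCD plate imager after 16 hr exposure and 30 min ONE-Glo incubation.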
NPC1 promoter act – NPC1 promoter activation; Huh7 NPC1 promoter luciferase reporter, 24 h; Potency, µM (top dose mostly 9.22 µM), for inactives: at the top dose activation, most hits filed as activators; 2.4% of 320,000 active; also: % of control where 0% means no effect; nearly all actives have a fitted effect of over 60% in size
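Quantitative HTS used a cell-based reporter: Huh7 cells stably bearing the NPC1 promoter upstream of luciferase were treated with compounds for 24 h, and promoter activation was read as luminescence.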
Rab9 promoter act – activators of Rab9 promoter. Huh7 Rab9 promoter-luciferase reporter, luminescence, 24 h. Potency, µM (doses to about 9.22 µM), without a hit: at the highest dose activation, negative = inhibition, most hits filed as activators. 2.8% of 320,000 active. AID 485297; also: % of control where 0% means no effect; nearly all actives have a fitted effect of over 60% in size
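Promoter activation is measured as luciferase luminescence in Huh7 cells stably transfected with a Rab9 promoter–luciferase construct, following 24 h compound exposure at 37 °C and 10 min reagent incubation at ambient temperature.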
ELG1 DNA repair – blocks ELG1-dependent DNA repair in HEK293T cells; HEK293T ELG1-luciferase reporter, luminescence, 16 h; DNA damage induced by 5-fluorouridine; Potency, µM (titrated, usually from 46.1 µM), for the others: at the highest dose activity change, negative = inhibition, most hits filed as inhibitors; 2.3% of 330,000 active; also: % is scaled to controls: 0 for no effect and ±100 for the full control effect; nearly all actives have a fitted effect of over 55% in size
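Reporter activity after DNA damage by 5-fluorouridine is monitored. Compound-treated cells incubate 16 hr at 37 °C, then ONE-Glo is added for 30 min before luminescence reading.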
FLuc modulator – firefly luciferase modulation, counter-screen for miR-21 project. purified FLuc, Km substrates, luminescence inhibition. Potency, µM (titrated, usually from 57.5 µM), for the others: top-dose activity change, negative = inhibition, hits mostly inhibitors. 6.9% of 360,000 active. P08659;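 also: plate controls were vehicle for no effect and reference inhibitor for full effect; nearly all actives have a fitted effect of over 55% in size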
Target sequence (P08659 whole entry, looked up): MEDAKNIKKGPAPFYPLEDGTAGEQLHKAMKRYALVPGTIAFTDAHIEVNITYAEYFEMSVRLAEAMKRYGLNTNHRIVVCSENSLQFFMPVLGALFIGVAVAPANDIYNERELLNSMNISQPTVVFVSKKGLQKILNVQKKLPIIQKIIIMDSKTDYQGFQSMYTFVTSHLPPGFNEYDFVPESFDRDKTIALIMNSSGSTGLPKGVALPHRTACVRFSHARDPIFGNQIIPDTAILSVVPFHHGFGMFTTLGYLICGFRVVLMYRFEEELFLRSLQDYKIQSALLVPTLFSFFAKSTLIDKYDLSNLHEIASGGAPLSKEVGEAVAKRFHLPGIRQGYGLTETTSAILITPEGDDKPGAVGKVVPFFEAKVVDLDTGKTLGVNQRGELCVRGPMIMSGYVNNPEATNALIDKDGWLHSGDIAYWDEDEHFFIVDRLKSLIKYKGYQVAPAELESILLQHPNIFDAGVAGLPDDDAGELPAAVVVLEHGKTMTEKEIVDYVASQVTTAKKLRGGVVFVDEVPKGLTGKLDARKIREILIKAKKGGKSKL
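Purified P. pyralis luciferase, 10 nM final, with Km-level 10 uM D-luciferin and 10 uM ATP in 50 mM Tris acetate pH 7.5, 10 mM Mg acetate, 0.01% Tween-20, 0.05% BSA; 6-point qHTS titration about 60 µM downward; luminescence read.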
SMN2 splice enh – increases expression of the SMN2 splice variant. HEK293 SMN2-luciferase splicing reporter, luminescence, 30-36 h. Potency, µM (doses to about 46.1 µM), inactives show at the highest dose activity change, positive = activation, usual class: activators. 2.8% of 210,000 active; also: % of control where 0% means no effect; nearly all actives have a fitted effect of over 55% in size
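qHTS luciferase splicing reporter: luminescence rises when SMN2 exon 7 is included in transfected HEK293 cells. Compound exposure lasted 30-36 h at 37C, with 4.5 mM final sodium butyrate as control, followed by a ONE-Glo read.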
The depositor's hits bear a star; [ ] = dose if it differs, or a comment. Calls follow the shape of the dose curve; as a rule, active = well fitted curve in the direction sought with a large enough effect; inconclusive = small, poorly fitted or top-dose-only effect, or another doubt; inactive = no such curve, though single readings can be large; an effect the other way counts as inactive or inconclusive. Potency is read from the fitted curve at half-maximal effect.

Cc1ccc(-c2cc(C(=O)N3CCN(c4ccccc4O)CC3)c3ccccc3n2)cc1 was read as ELG1 genotoxic -1%, NPC1 promoter act inconclusive, Rab9 promoter act inconclusive, ELG1 DNA repair inconclusive and FLuc modulator 2.4µM*.
For O=C(NCc1nnc(SCC(=O)N2CCN(c3ccccc3)CC2)o1)c1c(F)cccc1Cl the results were ELG1 genotoxic -3%, NPC1 promoter act -2%, Rab9 promoter act 1%, ELG1 DNA repair -8% and FLuc modulator -1%.
`CCN(CC)C(=O)CSc1nnc(COc2ccccc2)n1N` gave ELG1 genotoxic 0%, NPC1 promoter act -4%, Rab9 promoter act -8%, ELG1 DNA repair -13% and FLuc modulator -2%.
`O=C(OC1CCCCC1)c1cc2ccccc2oc1=O` gave ELG1 genotoxic inconclusive, NPC1 promoter act inconclusive, Rab9 promoter act inconclusive, ELG1 DNA repair inconclusive and FLuc modulator 7.6µM*.
Screening CC(C)CN1C(=O)c2ccc(NC(=O)c3ccccc3F)cc2C1=O returned ELG1 genotoxic inconclusive, NPC1 promoter act 29%, Rab9 promoter act inconclusive, ELG1 DNA repair inconclusive, FLuc modulator 12µM* and SMN2 splice enh 11%.
For O=C(Nc1ccc(Br)cc1)c1ccc2ncsc2c1 the results were ELG1 genotoxic 1.6µM*, NPC1 promoter act 0.4µM*, Rab9 promoter act 0.35µM*, ELG1 DNA repair inconclusive and FLuc modulator 5.4µM*.
`CCN(CC)CCN1C(=O)C(=O)/C(=C(/O)c2ccc(S(=O)(=O)N3CCOCC3)cc2)C1c1ccc(C(C)(C)C)cc1` (configuration not stated) gave ELG1 genotoxic -3%, NPC1 promoter act -5%, Rab9 promoter act -4%, ELG1 DNA repair 8% and FLuc modulator -3%.
For COc1ccc(C(=O)/C=C(\N)C(F)(F)F)c(O)c1 the results were ELG1 genotoxic -1%, NPC1 promoter act 0%, Rab9 promoter act -7%, ELG1 DNA repair 13%, FLuc modulator 11µM* and SMN2 splice enh 2%.
Cn1cnc(S(=O)(=O)N2CCC(C(=O)NCc3ccc(Cl)cc3)CC2)c1 was read as FLuc modulator -5%.
COc1cccc(-c2nnc3sc(-c4ccco4)nn23)c1 was read as ELG1 genotoxic inconclusive, NPC1 promoter act 4.5µM*, Rab9 promoter act 2.8µM*, ELG1 DNA repair inconclusive, FLuc modulator inconclusive and SMN2 splice enh 20%.
For O=C(CN1C(=O)S/C(=C\C=C\c2ccccc2)C1=O)Nc1cccc(O)c1 the results were ELG1 genotoxic inconclusive, NPC1 promoter act 21%, Rab9 promoter act inconclusive, ELG1 DNA repair inconclusive, FLuc modulator 12µM* and SMN2 splice enh 71%.
CCCOc1ccc(C(=O)N2CC3(CC(c4cccc(NC(=O)[C@@H]5CCC(=O)N5)c4)=NO3)C[C@H]2C(=O)NC2(C(N)=O)CC2)cc1 (some centres not stated) was read as ELG1 genotoxic -1%, NPC1 promoter act 1%, Rab9 promoter act -5%, ELG1 DNA repair 8%, FLuc modulator 5% and SMN2 splice enh -4%.
`S=c1[nH]c2cc3ccccc3cc2[nH]1` gave ELG1 genotoxic inconclusive, NPC1 promoter act 14%, Rab9 promoter act 3%, ELG1 DNA repair inconclusive and FLuc modulator 4.8µM*.
Screening COc1ccc(-c2cc3ncc(C(=O)c4cc([N+](=O)[O-])ccc4O)cn3n2)cc1 returned FLuc modulator inconclusive and SMN2 splice enh -11%.
`O=C1CN(C(=O)COc2ccc(Cl)cc2)C(c2ccc(F)cc2)c2cc(Cl)ccc2N1` (configuration not stated) gave FLuc modulator 2% and SMN2 splice enh -2%.
Screening COc1ccc(Nc2oc(-c3ccc(OC)cc3)nc2C#N)cc1 returned ELG1 genotoxic inconclusive, NPC1 promoter act inconclusive, Rab9 promoter act 3.5µM*, ELG1 DNA repair inconclusive and FLuc modulator 2.4µM*.
`O=C(Nc1ccc2oc(-c3ccc(Cl)c(Cl)c3)nc2c1)c1ncn[nH]1` gave ELG1 genotoxic inconclusive, NPC1 promoter act 0.5µM*, Rab9 promoter act 0.71µM*, ELG1 DNA repair inconclusive, FLuc modulator inconclusive and SMN2 splice enh -22%.
O=C(O)c1cc(-c2ccc3c(c2)OCO3)nc2ccccc12 was read as ELG1 genotoxic 4%, NPC1 promoter act 9%, Rab9 promoter act -7%, ELG1 DNA repair inconclusive, FLuc modulator 8.5µM* and SMN2 splice enh 14%.
Screening CN(NC(=O)c1ccc(Cl)cc1)c1cccc(Cl)n1 returned ELG1 genotoxic 1%, NPC1 promoter act -1%, Rab9 promoter act 4%, ELG1 DNA repair 11%, FLuc modulator -19% and SMN2 splice enh -16%.
COc1cc(OC)cc(-c2nc(-c3ccc(Br)cc3)no2)c1 was read as ELG1 genotoxic 5%, NPC1 promoter act 27%, Rab9 promoter act inconclusive, ELG1 DNA repair 27%, FLuc modulator 13µM* and SMN2 splice enh 5%.
Screening O=C(c1ccccc1)c1cn(Cc2ccc(F)cc2)c2ccccc2c1=O returned FLuc modulator 1% and SMN2 splice enh -1%.
CCCOc1ccc(OC(=O)c2ccc(Br)o2)cc1 was read as ELG1 genotoxic 3%, NPC1 promoter act -4%, Rab9 promoter act -3%, ELG1 DNA repair -6%, FLuc modulator 9.5µM* and SMN2 splice enh -7%.
COc1ccc(OCC(O)Cn2c(Nc3cccc(C)c3)nc3c2c(=O)n(C)c(=O)n3C)cc1 (configuration not stated) was read as ELG1 genotoxic -2%, NPC1 promoter act -2%, Rab9 promoter act 2%, ELG1 DNA repair 18µM*, FLuc modulator -8% and SMN2 splice enh -5%.
`Cc1ccccc1Nc1nnc(SCC(=O)NCc2ccco2)s1` gave ELG1 genotoxic 0%, NPC1 promoter act 1%, Rab9 promoter act 4%, ELG1 DNA repair -18%, FLuc modulator 3% and SMN2 splice enh 6%.
Screening COc1cccc(-c2nnc(NC(=O)c3cccs3)s2)c1 returned ELG1 genotoxic inconclusive, NPC1 promoter act inconclusive, Rab9 promoter act inconclusive, ELG1 DNA repair inconclusive, FLuc modulator 2.4µM* and SMN2 splice enh 18µM*.

Screens: PubChem, National Center for Advancing Translational Sciences (NCATS)
